Compound activity deposited in PubChem BioAssay by National Center for Advancing Translational Sciences (NCATS).
Pf growth 48h: P. falciparum growth inhibition at 48 hours (one generation); P. falciparum luciferase growth in erythrocytes, 48 h; 310,000 compounds, 5.9% hits; AID 504832; Potency, µM (titrated, usually from 28.7 µM), inactives show at the highest dose activity change, negative = inhibition, actives largely listed as inhibitors; further: potency means the concentration at half of the fitted maximal effect
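Here the parasites carry a stable luciferase gene and grow inside erythrocytes in Albumax-based RPMI medium with compound for one erythrocytic cycle. Activity is scored as loss of luminescent signal.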
FBPA Giardia inh: inhibitors of Giardia lamblia fructose-1,6-bisphosphate aldolase | A8B2U2 | purified Giardia FBPA | Potency, µM (highest dose often 59.6 µM), inactives show top-dose activity, negative = inhibition, actives largely listed as inhibitors | 290,000 compounds, 0.71% hits; further: potency means the concentration at half of the fitted maximal effect; nearly all actives have a fitted effect of over 55% in size
Target sequence (A8B2U2 whole entry, looked up): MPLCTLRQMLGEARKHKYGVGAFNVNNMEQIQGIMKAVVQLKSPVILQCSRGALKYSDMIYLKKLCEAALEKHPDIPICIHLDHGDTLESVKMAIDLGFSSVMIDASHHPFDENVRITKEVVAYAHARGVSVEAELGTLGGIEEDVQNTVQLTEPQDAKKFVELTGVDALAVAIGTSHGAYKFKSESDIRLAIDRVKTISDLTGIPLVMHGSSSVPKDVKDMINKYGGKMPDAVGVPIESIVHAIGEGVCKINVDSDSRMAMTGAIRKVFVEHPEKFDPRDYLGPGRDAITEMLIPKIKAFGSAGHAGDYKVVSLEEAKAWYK
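Giardia FBPA (40 nM reagent) was preincubated 10 min at RT with compound (up to 57.5 uM final), then substrate plus GAPDH/TPI/NAD/arsenate coupling system with diaphorase/resazurin was added; resorufin fluorescence (525/598 nm) was read after 20 min.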
Pf growth 96h: inhibits malaria parasite growth, 96 h; P. falciparum luciferase reporter growth, 96 h; Potency, µM (top dose mostly 28.7 µM), inactives show at the top dose activity change, negative = inhibition, usual class: inhibitors; 320,000 compounds, 6.9% hits; AID 504834; further: potency means the concentration at half of the fitted maximal effect
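Erythrocytes infected with luciferase-expressing P. falciparum were dispensed at 2% hematocrit and 0.05% parasitemia (final), then incubated with compounds 96 hours at 37 C in 5% CO2. Luminescence after detection reagent addition reported growth.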
Sm TGR inh: S. mansoni TGR enzyme inhibition; Q962Y6; purified TGR, DTNB reduction, TNB absorbance 405 nm; Potency, µM (doses to about 114 µM), for the others: at the highest dose activity change, negative = inhibition, most hits filed as inhibitors; 360,000 compounds, 3% hits; AID 485364; further: potency means the concentration at half of the fitted maximal effect; nearly all actives have a fitted effect of over 60% in size
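First, TGR (20 nM dispensed) and NADPH were mixed with compound. Second, a 15 min room-temperature incubation followed. Third, further NADPH and then DTNB were added to start the reaction. Finally, TNB absorbance was monitored kinetically.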
HCMV antiviral: human cytomegalovirus inhibition | HFF cells, HCMV-luciferase reporter, 72 h; hits give low values | activity change, negative = inhibition, % at 57.5 µM | 410,000 compounds, 4.5% hits | AID 1259415; in the data active means activity change below about -60%; inconclusive means no clear call, values can overlap the other calls; inactive means above about -39%
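Inhibition of viral replication was scored as loss of reporter luminescence in HFFs infected with HCMV-luciferase (MOI 1 PFU/cell) for 72 h; compounds tested at 2 doses, normalized to buffer and Salinomycin controls.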
An asterisk follows results filed as active; ? = inconclusive; . = no result given. A selection: hits, their analogues and other compounds. The true share with any hit is near 14%. Unless noted, the call rests on the fitted dose curve; in most records, active means well fitted curve in the direction sought with a large enough effect; inconclusive means small, poorly fitted or top-dose-only effect, or another doubt; inactive means no such curve, though single readings can be large; an effect the other way counts as inactive or inconclusive. On the % scale 0 is the no-effect control and ±100 the full control effect.

SMILES	Pf growth 48h	FBPA Giardia inh	Pf growth 96h	Sm TGR inh	HCMV antiviral
C[C@@H]1CCCCO[C@H](CN(C)S(=O)(=O)c2ccc(F)cc2)[C@@H](C)CN([C@H](C)CO)C(=O)c2cc(NC(=O)Nc3ccc(C(F)(F)F)cc3)ccc2O1	.	.	.	.	-23
CC(C)N(Cc1ccccc1)C(=O)CN1C(=O)NC(Cc2ccccc2)(c2ccccc2)C1=O (centres undefined)	?	.	12µM*	7%	-9
CCOC(=O)c1ccc(N=Cc2cnc(N)nc2N)cc1	.	.	.	.	24
Cc1cc(C)c(Nc2nn3c(=O)c4cc5c(cc4nc3s2)OCO5)c(C)c1	.	.	.	-2%	7
FC(F)Oc1ccc(-c2csc(NNC3=NCCCCC3)n2)cc1	?	?	?	-1%	-16
CCOc1ccc(CN2CCN(Cc3cccc4nonc34)CC2CCO)cc1 (centres undefined)	17%	0%	15µM*	0%	-19
O=C1CC(c2ccc(Cl)cc2)N=C(NC(=O)c2ccccc2)N1 (centres undefined)	.	.	.	3%	-4
O=C(Nc1ncccn1)c1ccc([N+](=O)[O-])o1	8.3µM*	-24%	64%	?	15
CCOc1ccc(-c2noc(-c3csc([C@@H]4O[C@H](CO)[C@H](O)[C@H](O)[C@H]4O)n3)n2)cc1	.	.	.	.	-12
COC(=O)[C@@H](NC(=O)O[C@H]1C(=O)c2cc(OC)ccc2O[C@@H]1c1ccc(OC)c(Br)c1)C(C)C	.	-4%	.	.	.
O=C(COC(=O)C1CC(O)CN1S(=O)(=O)c1ccc(Cl)cc1)c1cccc(Cl)c1 (centres undefined)	3%	-5%	20%	-4%	32
O=C(Nc1ccccc1Cl)Nc1cccnc1Cl	14%	0%	?	5%	-62*
COC(=O)C1(Cc2cc(-c3cccnc3)no2)CCN(C(=O)OC(C)(C)C)CC1	?	4%	10µM*	2%	-22
COC(=O)c1cc(C(=O)c2cccc(Cl)c2Cl)cn1C	37%	-1%	-10%	1%	?
Cc1ccccc1C(=O)Nc1cccc(NC(=O)c2ccc(-c3ccc(Br)cc3)o2)c1	?	6%	?	38%	-96*
CN1CCC(N(C)S(=O)(=O)c2ccc(C(C)(C)C)cc2)CC1	2%	-13%	-3%	1%	-91*
CCOc1ccc(CCNC(=O)c2sc3ncccc3c2-n2c(C)ccc2C)cc1	.	.	.	21%	15
CC(NC(=O)Nc1ccc([N+](=O)[O-])cc1)C(c1ccccc1)N1CCOCC1 (centres undefined)	?	-16%	?	28µM*	4
COc1ccc(CC(=O)Nc2cccc(S(=O)(=O)N3CCCCCC3)c2)cc1OC	?	0%	?	-3%	-83*
COc1cc(CN(C)C(C)C(=O)Nc2ccc([N+](=O)[O-])cc2Cl)ccc1OC(F)F (centres undefined)	13µM*	3%	?	-4%	-20
CNc1nc(NCc2ccccc2)c2sccc2n1	.	.	.	.	-6
CCCC1(c2ccccc2)NC(=O)N(CC(=O)Nc2sc(-c3ccccc3)cc2C(=O)OCC)C1=O (centres undefined)	?	0%	.	-5%	-62*
CN1CCc2c(sc3c2c(=O)n(-c2ccccc2)c2nnc(SCc4ccccc4)n32)C1	6.6µM*	-8%	.	?	-13
Cc1onc(-c2ccccc2Cl)c1C(=O)Oc1cccc2cccnc12	?	-16%	24%	3%	6
O=C1NC(=O)N(CCc2ccc(F)cc2)C(=O)/C1=C\C=C\c1ccccc1	29%	1%	?	?	-33
SMILES	Pf growth 48h	FBPA Giardia inh	Pf growth 96h	Sm TGR inh	HCMV antiviral
NC(CSC(c1ccccc1)(c1ccccc1)c1ccccc1)C(=O)O (centres undefined)	.	.	.	.	31
CCN(c1ccccc1)S(=O)(=O)c1ccc(Cl)c(NC(=O)CN(C)C2CCN(C)CC2)c1	?	?	?	0%	?
COc1ccc(Cc2c(C3CCCCC3)nc3c(Cl)cc(C(F)(F)F)cn23)c(C)c1	.	.	.	.	37
CN(Cc1ccccc1)C(=O)c1ccc([N+](=O)[O-])o1	9.3µM*	-4%	26%	40µM*	-38
Cc1ccc(F)cc1NC(=O)CSc1nc(-c2cccs2)cc(C(F)(F)F)n1	.	.	.	2%	-76*
O=C(/C=C/c1ccc(Cl)cc1Cl)NCc1ccncc1	?	22%	12µM*	34%	2
CCOC(=O)c1sc(NC(=O)Nc2ccc(Cl)cc2)cc1C	4.1µM*	-7%	?	3%	?
